Experiment [1] in a line: qHTS drug screen for cell cycle checkpoint inhibitors in PARPi-resistant BRCA-mutant ovarian cancer cell lines. (AID 1963452; calls by dose curve). The conditions noted are these: PEO1/OlaR viability, CellTiter-Glo luminescence, 96 h, stronger effect = lower value. In outline:
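PEO1, PEO4 and PEO1/OlaR ovarian cancer cells, 600 per well, exposed 96 h at 37C to a dilution series. Viability read by CellTiter-Glo luminescence, normalized to DMSO and empty wells; activity summarized as Z-AUC.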

Experiment [2] in a line: qHTS for identification of novel therapeutic agents for treatment of microphthalmiaassociated transcription factor (MiT) renal cell carcinoma (RCC) (AID 1963991; calls by dose curve; note: potency is the fitted concentration of half-maximal effect;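 for z-score: curves scaled with 100% = DMSO viability and 0% = empty wells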). The conditions noted are these: CellTiter-Glo, 48 h; for z-score: stronger effect = lower value. In outline:
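UOK109/UOK124/UOK145 (TFE3 fusions, three partners); 500 cells/well; MIPE v4.0, 1912 cpds, 11 conc.; 48 h, 37 C; CellTiter-Glo, 15 min RT; lum. Norm.: DMSO 100%, empty 0%.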

Experiment [3] in a line: qHTS profiling for inhibitors of Plasmodium falciparum proliferation (AID 504749).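 For activity, negative = inhibition: 0% = DMSO vehicle and full inhibition = artemisinin control.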 Note: nearly all actives have a fitted effect of over 60% in size. Note: potency is the fitted concentration of half-maximal effect. To be noted: P. falciparum in erythrocytes, SYBR Green DNA, 72 h, at 28.7 µM (top of the series). In short, it runs like this: (§1)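 In a 72 h erythrocytic culture (37 C, humidified, 5% CO2) at 2.5% hematocrit and 0.3% starting parasitemia, compounds were tested; SYBR Green I in detergent lysis buffer stained parasite DNA overnight.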

The test system of the next experiment is 3D7. Described as above. To be noted: P. falciparum in erythrocytes, SYBR Green DNA, 72 h; series mostly up to 28.7 µM. In outline: as §1
Another experiment deals with 7G8. The experiment is described as above. The conditions noted are these: P. falciparum in erythrocytes, SYBR Green DNA, 72 h; series mostly up to 28.7 µM. In outline:
as §1

In the next experiment the test system is AA1029. The experiment is described as above. The conditions noted are these: P. falciparum in erythrocytes, SYBR Green DNA, 72 h; series mostly up to 28.7 µM. In outline: as §1
The next experiment has as its system AS120. Described as above. The conditions noted are these: P. falciparum in erythrocytes, SYBR Green DNA, 72 h; series mostly up to 28.7 µM. In short, it runs like this: as §1
The next experiment deals with ATS189. Described as above. The conditions noted are these: P. falciparum in erythrocytes, SYBR Green DNA, 72 h; series mostly up to 28.7 µM. In outline: as §1
In a further experiment the test system is ATS95. The experiment is described as above. To be noted: P. falciparum in erythrocytes, SYBR Green DNA, 72 h; series mostly up to 28.7 µM. In short, it runs like this: as §1
A further experiment has as its system C2A. The experiment is described as above. To be noted: P. falciparum in erythrocytes, SYBR Green DNA, 72 h; series mostly up to 28.7 µM. In short, it runs like this: as §1
In a further experiment the test system is CP185. The experiment is described as above. The conditions noted are these: P. falciparum in erythrocytes, SYBR Green DNA, 72 h; series mostly up to 28.7 µM. In short, it runs like this:
as §1

The subject of the next experiment is CP191. The description is as above. To be noted: P. falciparum in erythrocytes, SYBR Green DNA, 72 h; series mostly up to 28.7 µM. In short, it runs like this:
as §1

The next experiment has as its system CP192. The description is as above. To be noted: P. falciparum in erythrocytes, SYBR Green DNA, 72 h; series mostly up to 28.7 µM. In outline: as §1
The next experiment relates to CP194. The experiment is described as above. To be noted: P. falciparum in erythrocytes, SYBR Green DNA, 72 h; series mostly up to 28.7 µM. In short, it runs like this:
as §1

The subject of a further experiment is CP201. The experiment is described as above. To be noted: P. falciparum in erythrocytes, SYBR Green DNA, 72 h; series mostly up to 28.7 µM. In short, it runs like this: as §1
For another experiment, the system named is CP211. The experiment is described as above. The conditions noted are these: P. falciparum in erythrocytes, SYBR Green DNA, 72 h; series mostly up to 28.7 µM. In short, it runs like this: as §1
For the next experiment, the system named is CP215. The description is as above. The conditions noted are these: P. falciparum in erythrocytes, SYBR Green DNA, 72 h; series mostly up to 28.7 µM. In outline:
as §1

For another experiment, the system named is CP217. Described as above. To be noted: P. falciparum in erythrocytes, SYBR Green DNA, 72 h; series mostly up to 28.7 µM. In outline: as §1
A further experiment relates to CP237. The description is as above. The conditions noted are these: P. falciparum in erythrocytes, SYBR Green DNA, 72 h; series mostly up to 28.7 µM. In short, it runs like this: as §1
Where [4] appears, read: measured here: PEO1 parental Z-AUC.
Setting [5] is: TFE3-RCC UOK109 viability, measured here: UOK109 Z-AUC.
[6] abbreviates: TFE3-RCC viability, measured here: UOK124 Z-AUC.
The mark [7] stands for this setting: TFE3-RCC viability, measured here: UOK145 Z-AUC.

These results are taken from PubChem BioAssay (NCATS).

Results filed as inconclusive are left out. Active and inactive are the calls of the source. Unless noted, calls come from the whole dose curve; as a rule, active = well fitted inhibition curve with a large enough effect; inconclusive = small, poorly fitted or top-dose-only effect; inactive = flat fitted curve, though single readings scatter.

As to `Oc1cccc(-c2nc(N3CCOCC3)c3oc4ncccc4c3n2)c1`, the Z-AUC in experiment [1] is -0.82 (inactive); in [1] (setting [4]), -0.749; in [1] (measured here: PEO4 Z-AUC), -0.797. Besides, the Potency in [2] (TFE3-RCC UOK109 viability, active = Z-AUC below -0.8 in all three lines) is 4.81 µM (active). In addition, the z-score in [2] (setting [5]) is -1.31; in [2] (setting [6]), -1.8; in [2] (setting [7]) it was -2.03.

On to `O=c1ncn2nc(Sc3ccc(F)cc3F)ccc2c1-c1c(Cl)cccc1Cl`, for which the results for the Z-AUC in experiment [1], in experiment [1] (setting [4]) and in experiment [1] (measured here: PEO4 Z-AUC) were -0.105 (inactive), 0.606 and 0.747, respectively. Moreover, the z-score in [2] (setting [5]) came to 0.124; in [2] (setting [6]), 1.12; in experiment [2] (setting [7]) it was 1.1.

As for `CCCc1nn(C)c2c(=O)[nH]c(-c3cc(S(=O)(=O)N4CCN(C)CC4)ccc3OCC)nc12`, the Z-AUC in experiment [1] was 1.57 (inactive); in experiment [1] (setting [4]) it was 1.2; in experiment [1] (measured here: PEO4 Z-AUC), 0.991. The figures for the activity, negative = inhibition in [3] (parasite line A) and in [3] (parasite line B) were 8.82% (inactive) and 0.131% (inactive), respectively. For the same molecule, the Potency entry with 3D7, in the experiment on AA1029, in the experiment with AS120, with ATS189, with ATS95 and in the experiment with C2A was “inactive” each time. The Potency result in the experiment with CP185, in the experiment on CP191, in the experiment with CP192, in the experiment with CP194, in the experiment with CP211 and in the experiment with CP215 was “inactive” throughout. The Potency entry with CP217 was “inactive”. Besides, the Potency with 7G8 was 11.2 µM (active). Besides, the outcome in the experiment with CP201 was inactive.

Consider `NCCc1ccc(O)c(O)c1`, for which the values for the Z-AUC in [1], in experiment [1] (setting [4]) and in [1] (measured here: PEO4 Z-AUC) were 0.293 (inactive), 0.902 and 0.891, respectively. The results for the z-score in experiment [2] (setting [5]), in experiment [2] (setting [6]) and in [2] (setting [7]) were 0.759, 0.079 and 0.506, respectively. Further, the activity, negative = inhibition in experiment [3] (parasite line A) is -7.96% (inactive); in experiment [3] (parasite line B), 1.48% (inactive). The Potency result in the experiment on 3D7, in the experiment on 7G8, in the experiment on AA1029, in the experiment on AS120, in the experiment with ATS189 and in the experiment with C2A was “inactive” throughout. Besides, the Potency result in the experiment on CP185, in the experiment with CP191, in the experiment on CP192, in the experiment with CP194, in the experiment with CP211 and in the experiment on CP215 was “inactive” in each case. Besides, the Potency entry with CP217 and with CP237 was “inactive” in each case. The call with CP201 was inactive.

With `CC[C@@H](C)[C@H](NC(=O)[C@H](CC1CCCCC1)NC(=O)c1ccno1)C(=O)N1CCC2(CCc3ccccc32)CC1`, the Z-AUC in [1] is -0.29 (inactive); in experiment [1] (setting [4]), -0.177; in experiment [1] (measured here: PEO4 Z-AUC), -0.471. The z-score in experiment [2] (setting [5]) is 0.139; in experiment [2] (setting [6]) it was 0.261; in [2] (setting [7]) it was -0.242.

`Cc1[nH]c(=O)c(C#N)cc1-c1ccc2nccn2c1`: the figures for the Z-AUC in experiment [1], in [1] (setting [4]) and in [1] (measured here: PEO4 Z-AUC) were -0.546 (inactive), -0.575 and -0.131, respectively. The activity, negative = inhibition in experiment [3] (parasite line A) is 5.44% (inactive); in experiment [3] (parasite line B), 15.3% (inactive). The Potency entry in the experiment on 3D7, in the experiment with 7G8, with AA1029, with AS120, in the experiment with ATS189 and in the experiment on ATS95 was “inactive” each time. The Potency entry with C2A, with CP185, in the experiment with CP191, in the experiment on CP192, in the experiment on CP194 and in the experiment on CP211 was “inactive” throughout. Besides, the Potency entry in the experiment on CP215, in the experiment with CP217 and with CP237 was “inactive” in each case. The molecule was called inactive in the experiment on CP201.
